Laboratory results reported in PubChem BioAssay AID1259313 (Sanford-Burnham Center for Chemical Genomics, 2017).
The campaign covered roughly 340,000 compounds. About 8,500 (2.5%) were called active.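 How the source made its calls: active means melting temperature shift of at least 10% of the positive control shift, at one fixed dose; inactive means the rest.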 The sample as a whole holds a higher share of actives than the screen did.

Tested on: Glutamate receptor ionotropic, NMDA 3A (GRIN3A) ligand-binding domain
Test: NR3A LBD thermal stabilization by compounds – biophysical, differential scanning fluorimetry, uHTS, primary screen (AID 1259313)
Settings: at 25 µM, hits give high values, 0% = protein alone, 100% = glycine-bound protein

Row | SMILES | Tm shift relative to glycine control
1 | O=c1c2ccccc2ncn1/N=C/c1ccccc1 | -2.01% (inactive)
2 | Cc1ccc(C)c(N2CCN(C(=O)CCCCCn3c(=S)[nH]c4ccc(N5CCOCC5)cc4c3=O)CC2)c1 | -2.75% (inactive)
3 | O=C(NCc1ccco1)C(c1ccncc1)N(C(=O)Cn1nnc2ccccc21)c1ccccc1 (configuration not stated) | -1.69% (inactive)
4 | COCCOC(=O)C1=C(C)N=c2s/c(=C\c3cccs3)c(=O)n2C1c1cccs1 (configuration not stated) | -1.71% (inactive)
5 | O=C(NCc1ccccc1)[C@H]1C[C@@H]1[C@H](NP(=O)(c1ccccc1)c1ccccc1)c1ccccc1 | -1.54% (inactive)
6 | N#Cc1c(N)sc2c1CCN(C(=O)OCc1ccccc1)C2 | -2.92% (inactive)
7 | CSc1nsc(NC(=O)Nc2ccccc2)n1 | 19.7% (active)
8 | Cc1ccc(N2C(=O)S/C(=C/c3cn(C)c4ccccc34)C2=O)cc1 | 1.52% (inactive)
9 | CS(=O)(=O)c1sc(C(=O)NC(=S)Nc2ccc(OC(F)(F)F)cc2)c2c1C=CCC2 | 11.4% (active)
10 | S=c1[nH]c2ccccc2c2ccccc12 | -5.09% (inactive)
11 | Nc1nc(C23CC4CC(CC(C4)C2)C3)cs1 | -1.42% (inactive)
12 | CN(NC(=O)c1ccccc1F)c1nc(C(F)(F)F)nc2ccccc12 | 0.16% (inactive)
13 | O=C(c1cc2ccccc2o1)N1CCN(Cc2ccccc2)CC1 | 0.09% (inactive)
14 | CC(C)C(=O)Nc1cccc(C(=O)Nc2ccc3c(c2)OCO3)c1 | -22.3% (inactive)
15 | COC(=O)C1CCN(C(=O)NC2CC(=O)N(c3ccc4c(c3)OCCO4)C2)CC1 (configuration not stated) | 0.42% (inactive)
16 | Cc1ccc(C2CC(c3cccc(NS(C)(=O)=O)c3)=NN2S(C)(=O)=O)cc1 (configuration not stated) | -1.41% (inactive)
17 | CSc1ccc(/C=N/NC(=O)c2cccc(Cl)c2)cc1 | 19.1% (active)
18 | CCc1nonc1NC(=O)c1oc2ccc(Cl)cc2c1C | -0.44% (inactive)
19 | Cc1cc(=O)oc2cc(OCC3CC(c4ccccc4Cl)=NO3)ccc12 (configuration not stated) | 11.5% (active)
20 | Cc1cc(Cl)c(S(=O)(=O)NCCC(=O)O)cc1OCC(N)=O | -2.09% (inactive)
21 | COc1ccc(N2CCN(C(=O)c3ccccc3NC(=O)C3=C(C)OCCS3)CC2)cc1 | -0.18% (inactive)
22 | CCOc1cc2[nH]c(=S)n(CCN3CCCCC3C)c(=O)c2cc1OCC (configuration not stated) | 0.59% (inactive)
23 | Cc1ccccc1N1CC(C(=O)Nc2ccc(S(=O)(=O)N3CCCC3)cc2)CC1=O (configuration not stated) | -1.31% (inactive)
24 | c1ccc(-c2cc(N3CCCCC3)c3ccccc3n2)cc1 | 0.96% (inactive)

Row | SMILES | Tm shift relative to glycine control
25 | Cc1cc(N=Nc2ccc3ccccc3c2)ccc1O | 28.8% (active)
26 | COc1cc(C(=O)Nn2c(CC(C)C)nc3ccccc3c2=O)cc(OC)c1OC | -0.54% (inactive)
27 | Cc1ccoc1C(=O)Nc1cccc(Oc2ccccc2)c1 | -3.01% (inactive)
28 | COc1c(C)c2c(c(O)c1C/C=C(\C)CCC(=O)O)C(=O)OC2 | 0.8% (inactive)
29 | COc1cccc(Nc2nc(N)c([N+](=O)[O-])c(NCc3ccco3)n2)c1 | -10.5% (inactive)
30 | Cc1ccc(OCC(=O)N2CCN(C(=O)c3cccnc3)CC2)cc1 | -1.15% (inactive)
31 | CC(=O)Nc1ccc(C(=O)CSc2nc3ccc(C)cc3[nH]2)cc1 | -17.4% (inactive)
32 | O=c1oc2ccccc2cc1-c1csc(Nc2ccc(O)cc2)n1 | 12.2% (active)
33 | Cn1cccc1C1(C(F)(F)F)NCCNC1=O (configuration not stated) | -0.65% (inactive)
34 | COc1ccc(NS(=O)(=O)c2ccc(NC(=O)c3ccc(N(C)S(C)(=O)=O)cc3)cc2)cc1 | -0.38% (inactive)
35 | CCCOP(=O)(c1ccc(N(C)C)cc1)C(O)c1cc(OC)c(OC)c(OC)c1 (configuration not stated) | 3.76% (inactive)
36 | FC(F)(F)Oc1ccc(NC(=S)NCc2ccccc2)cc1 | 0.09% (inactive)
37 | O=C(Nc1ccc(C(=O)N2CCOCC2)cc1)Nc1cccc(C(F)(F)F)c1 | -5.51% (inactive)
38 | O=C(CSc1ccc(-c2ccc(-n3cccn3)cc2)nn1)Nc1ccc([N+](=O)[O-])cc1 | 21.1% (active)
39 | C[C@@H]1ON(C)[C@H]2C[C@H]3c4cc(N5CCN(C)CC5)ccc4CCN3C(=O)[C@@H]12 | 2.38% (inactive)
40 | Cc1ccc(-c2nnc(C)c(N3CC(C)OC(C)C3)n2)cc1 (configuration not stated) | -2.74% (inactive)
41 | C#CCOCCOCCOCCNc1nc(N2CCN(C(=O)[C@H](C(C)C)n3cc(CCO)nn3)CC2)nc(N2CCN(C(=O)[C@H]([C@@H](C)CC)n3cc(CCCN=C(N)N)nn3)CC2)n1 | 1.78% (inactive)
42 | O=C(N/N=C/c1ccc([N+](=O)[O-])o1)c1cn(-c2ccccc2)nc1-c1ccc(F)cc1 | 57.3% (active)
43 | Cc1cc(C)cc(NC(=O)c2cccc(NC(=O)C3C4CC5OC(=O)C3C5C4)c2)c1 (configuration not stated) | 3.21% (inactive)
44 | Cc1nn(C)c(C)c1S(=O)(=O)N1CCc2ccccc21 | -0.32% (inactive)
45 | COc1cccc(Cn2cc(/C=N/NC(=O)c3cc(O)cc(O)c3)c3ccccc32)c1 | 15.4% (active)
46 | O=C(CNC(=O)Cc1ccccc1)N=Nc1c(O)[nH]c2ccc(Br)cc12 | -9.04% (inactive)
47 | Cc1ccc(-n2nc(C)c(/C=N/NC(=O)c3cccs3)c2Cl)cc1 | -1.88% (inactive)
